Most compounds without a hit are left out; they make up all but 0.44% or so of the library.
YopH inh: YopH tyrosine phosphatase inhibitors, primary screen, biochemical, fluorescence Ex485/Em525; YopH tyrosine phosphatase [Yersinia enterocolitica]; inhibition, % (no concentration beside the values); 0.16% of 140,000 active; in the data active = inhibition above about 50%
RmlC RmlD mix: RmlC and RmlD coupled enzyme inhibitors, primary screen, biochemical, 384-well, compound mixtures, retest. 0.39% of 110,000 active. AID 1532, 2009. RmlC/RmlD coupled enzyme inhibition, 384-well mixture HTS. inhibition, % at 5.5 µM; in the data active = inhibition above about 30%, passing the limit was not always enough
RmlCD fluor art: counter-screen for RmlC/RmlD inhibitors: fluorescence artifact, dose response, artefact control, biochemical. shares compounds with RmlC RmlD mix. 96% of 360 active. calls only. AID 1696, 2009. RmlC/RmlD assay fluorescence artifact counter-screen; call rule not given here;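 note: compound alone with no enzyme and no substrates present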
Of the large screens only hits and unclear results are named; the others gave an inactive call (follow-up assays come after a bar, where shown).

O=C(O)CCN1Cc2ccccc2C1=O	none
CCOC(=O)c1sc(Nc2nc3c(OC)cccc3s2)nc1C	RmlC RmlD mix 79 | RmlCD fluor art active
COc1ccc(-c2nc(C#N)c(N3CCC(C(N)=O)CC3)o2)cc1	YopH inh 90, RmlC RmlD mix 50 | RmlCD fluor art active
O=C(NCCN1CCOCC1)c1ccc(=O)oc1	RmlC RmlD mix 43 | RmlCD fluor art active
Cc1cc(Cl)ccc1OC(C)C(=O)Nc1ccc([N+](=O)[O-])cn1 (stereo not given)	none (no result: RmlC RmlD mix)
O=C(N/N=C\c1c(O)ccc2ccccc12)c1ccc(Cn2cccn2)o1	none (no result: RmlC RmlD mix)
CCOc1cc(-c2nc3c(C)cccn3c2NCC2CCCO2)ccc1O (stereo not given)	RmlC RmlD mix 44 | RmlCD fluor art active
CCc1nnc(NC(=O)CSc2nc3c(cc2C#N)CCC3)s1	RmlC RmlD mix 56 | RmlCD fluor art active
O=C(COC(=O)/C=C/c1ccccc1Cl)NCCc1ccc(Cl)cc1Cl	none (no result: RmlC RmlD mix)
CC(C)OC(=O)CC(=O)CSc1nc2c(c(-c3cccs3)c1C#N)CCC2	none (no result: RmlC RmlD mix)
CCN(CC)c1ccc(NC(=O)c2cc(OC)cc(OC)c2)c(C)c1	none (no result: RmlC RmlD mix)
N#Cc1cc2c(nc1SCC(=O)N1CCOCC1)CCCCC2	none
CCCCn1c(N)c(NCC(C)C)c(=O)[nH]c1=O	none (no result: RmlC RmlD mix)
CC[C@@H](NS(=O)(=O)c1ccc(C)cc1)C(=O)Oc1ccc2c3c(c(=O)oc2c1)CCC3	none (no result: RmlC RmlD mix) | RmlCD fluor art active
COc1ccc(-c2cc(C(F)(F)F)n3nc(N)nc3n2)cc1	RmlC RmlD mix 75 | RmlCD fluor art active
CC(=O)N/C(=C\c1ccccc1)C(=O)NCC(=O)O	none (no result: RmlC RmlD mix)
COC(=O)CON1C(=O)c2ccccc2C1=O	none
Cc1ccc(-c2nc3cc(N)ccc3o2)cc1	none (no result: RmlC RmlD mix)
COc1ccc(C(=O)c2no[n+]([O-])c2C(=O)c2ccc(OC)cc2)cc1	none
CCOC(=O)C(CCSC)Nc1nc(Cl)nc(Nc2ccc(Cl)cc2)n1 (stereo not given)	none (no result: YopH inh)
Nc1ccc(-c2nc3ccccc3[nH]2)cc1	none
O=C(O)c1ccc(-c2nc3ccccc3[nH]2)cc1	none (no result: RmlC RmlD mix) | RmlCD fluor art inactive
COC(=O)c1ccc(C2C(C(=O)Nc3ccc(C)cc3C)=C(C)Nc3ncnn32)cc1 (stereo not given)	none
CCOC(=O)CC(=O)CSc1nc2c(cc1C#N)CCCCCC2	RmlC RmlD mix 64 (no result: YopH inh) | RmlCD fluor art active
CCOCCOC(=O)c1ccc(-n2cncn2)nc1	none
Nc1cccc(-c2nc3cc(S(=O)(=O)c4ccc5oc(-c6cccc(N)c6)nc5c4)ccc3o2)c1	RmlC RmlD mix 46 | RmlCD fluor art active
Clc1ccc2[nH]cc(-c3nnnn3-c3ccc4ccccc4c3)c2c1	none
O=C1CCCCC1c1cccc2ccccc12 (stereo not given)	none (no result: RmlC RmlD mix)
CC(=O)c1sc(NC(=O)COc2ccc(C)c(C)c2)nc1C	none (no result: RmlC RmlD mix)
CC(C)OC(=O)CC(=O)CSc1nc2c(cc1C#N)CCCC2	RmlC RmlD mix 59 | RmlCD fluor art active
O=C(Nc1cc(C(F)(F)F)ccc1-n1cncn1)c1ccc(-c2ccccc2)cc1	none
O=C(CCNC(=O)OCc1ccccc1)NC1CCCCCC1	none (no result: RmlC RmlD mix)
COc1ccccc1NC(=O)c1sc2ncn(Cc3ccc(C)cc3)c(=O)c2c1C	none
Cc1cccn2c(=O)c3cc(C(=O)N4CCN(C(=O)c5ccco5)CC4)n(C)c3nc12	none (no result: RmlC RmlD mix)
COc1ccc2c(c1)c1ncn(CCCN3CCOCC3)c(=O)c1n2C	RmlC RmlD mix 106 | RmlCD fluor art active
CCOC(=O)c1c(N)n(CCN2CCCCC2)c2nc3ccccc3nc12	RmlC RmlD mix 38 | RmlCD fluor art active
O=C(NC(Cc1c[nH]c2ccccc12)c1nnc2n1CCCCC2)c1ccccc1 (stereo not given)	none
C=C(C)Cn1c(SCC(=O)N/N=C/c2cccc(O)c2)nc2ccccc2c1=O	none (no result: RmlC RmlD mix)
Cc1ccc(S(=O)(=O)NC(CC(C)C)C(=O)Oc2ccc3c4c(c(=O)oc3c2)CCC4)cc1 (stereo not given)	none (no result: RmlC RmlD mix)
Nc1nc(Nc2ccccc2)nc2c1ncn2[C@@H]1O[C@H](CO)[C@@H](O)[C@H]1O	none (no result: YopH inh)
CCn1c(-c2cc(OC)c(OC)c(OC)c2)n[nH]c1=S	YopH inh 96
Cc1ccc2nc(-c3ccc(NC(=S)NCCC(C)C)cc3)sc2c1	RmlC RmlD mix 130 | RmlCD fluor art active
O=C(CN1C2=NCCN2c2ccccc21)c1ccc(Br)s1	none (no result: RmlC RmlD mix)
Cc1ccc(NC(=S)N/N=C/c2ccc([N+](=O)[O-])s2)cc1	none (no result: RmlC RmlD mix)
COCCNC(=O)c1c(NC(=O)c2ccco2)n(Cc2ccccc2)c2nc3ccccc3nc12	none
COCCNC(=O)c1c(N)n(Cc2ccco2)c2nc3ccccc3nc12	none
CC(C)CC(NC(=O)OC(C)(C)C)c1cn([C@@H](Cc2ccc(O)cc2)C(=O)N2CCN(C(=O)OC(C)(C)C)CC2)nn1 (stereo not given in full)	none (no result: YopH inh)
COc1cccc(-n2nnnc2SCC(=O)c2cc(OC)ccc2OC)c1	RmlC RmlD mix 38 | RmlCD fluor art active
COc1ccc(OC)c(NC(=O)Cn2c(=O)n(CC(=O)NCc3ccco3)c(=O)c3ccccc32)c1	none
